Screens from PubChem.
Pf Dd2 inh = blocks in vitro growth of P. falciparum Dd2. P. falciparum Dd2 growth, SYBR Green, 72 h. Potency, µM (highest dose often 28.9 µM), for the others: at the highest dose activity, negative = inhibition, most hits filed as inhibitors. 4.3% of 120,000 active; active means well fitted inhibition curve with a large enough effect;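 further: plate controls were DMSO vehicle for no effect and reference drug for full effect; nearly all actives have a fitted effect of over 65% in size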
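Readout: SYBR Green fluorescence, 485 nm excitation, 535 nm emission, after ~16 h lysis at 37C. Before that, Dd2-infected red cells (2.5% hematocrit) grew 72 h with compound, 29 uM top final concentration.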
* hit, by the source's call; i = inactive; [ ] = dose if it differs, or a comment. Only a selection was taken, and hits are over-represented in it overall. Potency means the concentration at half of the fitted maximal effect.

SMILES	Pf Dd2 inh
CN1CCC(N[C@H]2CC(C)(C)[C@@H]3C[C@@](C)(O)CC[C@]23CCC(=O)NCCN2CCOCC2)CC1	-9%
CC(C)C[C@@H]1N[C@H](C(=O)NC2CCC2)Cc2c[nH]c3cccc1c23	-16%[44.1 µM]
O=C(c1ccccc1Br)N1CC(n2cc(COc3ccc(F)cc3)nn2)C1	11µM*
CC(=O)N1CCC(C(=O)N2CCN(Cc3ccccc3)CC(O)C2)CC1 (centres undefined)	6%
Cc1ccc(CC(=O)N2CCC[C@H]2c2nc(-c3ccccc3Cl)no2)cc1	i
COc1ccc2nc(N(Cc3cccnc3)C(=O)C3COc4ccccc4O3)sc2c1 (centres undefined)	i
Cn1nc(C(=O)N2CCC3(CCCNC3)C2)c2ccccc21 (centres undefined)	-21%
Cn1cccc1C(=O)NC1CCN(C(=O)N2CC3CC(C2)[C@H]2CCCC(=O)N2C3)CC1 (some centres undefined)	i
COc1ccc2c(c1)C1(CCN(S(=O)(=O)c3cccc(F)c3)C1)C(=O)N2 (centres undefined)	-12%
CCn1cc(CN2CC(Oc3ccc(-c4noc(-c5ccncc5)n4)cc3)C2)cn1	1.8µM*
C=C[C@H]1CN2CC[C@H]1C[C@@H]2CNS(C)(=O)=O	-13%[44.1 µM]
COc1ccc(CNC(=O)c2ccc(NC(=O)N3CCCCc4ccccc43)cc2)cc1	-23%
COCCC(=O)N1CCCCCC1CN1CCOCC1 (centres undefined)	-16%
Cc1nc(C)c(CC(=O)NC2CCCN(C3CCCCCC3)C2)c(=O)[nH]1 (centres undefined)	-15%
Cc1ccc(Cn2c(SCc3ccc(C(=O)NC4CCCC4)cc3)nc3ccncc32)cc1	11µM*
CC(C)(C)OC(=O)N1CCC(c2c(C(=O)N3CCN(C(=O)c4ccco4)CC3)cnn2-c2ccccc2Cl)CC1	11µM*
COCCn1ncc(N2CCC(C(=O)Nc3ccc(F)cc3F)C2)cc1=O (centres undefined)	i
O=C(Cn1ccn2nc(-c3ccccc3)c(CO)c2c1=O)Nc1ccc2c(c1)OCCO2	-13%
CN(CC1CCOCC1)C(=O)c1c(F)cccc1Cl	24%
O=C(c1ccco1)N1CCC2(CC1)CC(N(C(=O)c1ccccc1)C1CC1)CCO2 (centres undefined)	i
NC(=O)c1nc(CNC(=O)CC(c2ccccc2)c2cccc(Cl)c2)no1 (centres undefined)	-7%
Cc1oc(-c2ccc(Cl)cc2)nc1CN1C(=O)CN=C(c2ccccc2)c2ccccc21	4%
Cc1ccc(NC(=O)CN2C(=O)CCSc3ccc(S(=O)(=O)N4CCCC4)cc32)cc1	i
CCc1cc(=O)n(CC(=O)N2CCN(c3ccccc3OC)CC2)c(-c2ccccc2)n1	-22%
COc1ccc(C(=O)NC[C@H]2C[C@@H]3CCN2C[C@@H]3c2cc(-c3ccc(N(C)C)cc3)nc(C)n2)cc1	i
SMILES	Pf Dd2 inh
CCOc1ccccc1CN1CCCCCNC(=O)CC1c1ccccc1 (centres undefined)	7.9µM*
CCn1ncc(NC(=O)Cn2ncc3cc(-c4ccc(F)cc4F)ccc32)n1	-21%
O=C(c1ccc(Cl)nc1)N1CCn2c(nn(-c3ccc(F)cc3)c2=O)C1	-10%
COCCN1CC(C(=O)N(C)Cc2cnn(-c3ccccc3C)c2)CCC1=O (centres undefined)	-1%
C=C[C@H]1CN2CC[C@H]1C[C@@H]2CNS(=O)(=O)Cc1ccccc1	7.1µM*
Cc1nc(-c2ccccc2Br)cc([C@H]2CN3CC[C@H]2C[C@@H]3CNC(=O)c2cccs2)n1	-21%
CCOCCCNC(=O)N1CCC(Cc2nc(-c3ccncc3)n[nH]2)CC1	i
CCOC(=O)c1c(C)oc2nc(C)nc(N3CCN(c4ccccc4F)CC3)c12	3.2µM*
Cc1ccc(C2=NC3(CCN(C(=O)Cc4ccc(F)cc4)CC3)ON2)cc1	-13%
Cc1ccc(NC(=O)C2CCCN(S(=O)(=O)c3cccc4nsnc34)C2)cc1C (centres undefined)	-26%
CC(c1ccon1)N(C)Cc1cn(-c2ccccc2)nn1 (centres undefined)	-14%
COc1ccc2c(c1)c(=O)c(C(=O)c1ccc(C)cc1)cn2Cc1ccccc1F	13µM*
COc1ccc(C(=O)NC2CCN(c3cn[nH]c(=O)c3)CC2)cc1F	-21%
COc1ccc(CN2C[C@@H](CO)[C@H](NC(=O)C3CCC3)C2)cc1	9%
O=C(CCC1CCCC1)NCC12CCC=C1N(CC1CC1)C(=O)CC2 (centres undefined)	-11%
O=C1CN(c2ccc(C(=O)N3C[C@@H](C(=O)O)[C@H](C4CC4)C3)cc2)C(=O)N1	-18%
Cc1cc(C(=O)N2CCC3(CC(=O)Nc4ccccc4N3)C2)ccc1Cl (centres undefined)	9%
CCCCc1nn(CC(=O)N2C[C@H]3CC=C(C)C[C@H]3C2)c(=O)n1CC	-9%
Cc1ccnc(NC(c2ccccc2F)c2ccc3cccnc3c2O)c1 (centres undefined)	6.3µM*
Cc1ccc(C(=O)N2CC(C(=O)NCCc3ccncc3)C3(CCOCC3)C2)cc1C (centres undefined)	-7%
COc1ccc(C(=O)N2CCCC(Cc3ncc(C)n3Cc3ccc(F)cc3)C2)cn1 (centres undefined)	i
CN(C)C[C@@H]1CN(S(C)(=O)=O)C[C@H]1NC(=O)CN1CCOCC1	56%
Cc1ccc(NC(=O)C2CCN(S(=O)(=O)c3cccc4nsnc34)CC2)cc1F	-16%
COCCN1CCCN(C(=O)c2cc(C)cc(C)c2)c2ccccc21	i
Cc1nc(-c2cccs2)cc([C@H]2CN3CC[C@H]2C[C@@H]3COC(=O)Nc2cccc(C(F)(F)F)c2)n1	7.9µM*
SMILES	Pf Dd2 inh
COc1ccc(-c2cc([C@H]3CN4CC[C@H]3C[C@@H]4CNC(=O)c3ccco3)n(C)n2)cc1	-14%[44.1 µM]
COc1cccc(C(=O)N[C@H]2[C@H](O)[C@H](O)C[C@@H]2c2cccnc2)c1	10%[44.1 µM]
CC(C)c1noc(C2CCCN(C(=O)Cc3cccc(F)c3)CCC(=O)NCC2)n1 (centres undefined)	-13%
CCN1C(=O)c2ccccc2S(=O)c2ccc(C(=O)N3CCN(c4ccc(F)cc4)CC3)cc21 (centres undefined)	8.9µM*
O=C1NC(=NC2CCCCC2)C2(CCN([S+](=O)([O-])c3cccc(C(F)(F)F)c3)CC2)N1c1cccnc1	-18%
CN1CCCCCCN(C(=O)NCc2ccccc2)CCC1=O	9%
CC(C)(C)NC(=O)N1C[C@@H](Oc2cccnc2)C[C@H]1C(=O)N1CCOCC1	32%
CCN(C)c1ccnc(N2CC[C@@H]3C[C@H](N4CCOCC4)CC[C@@]3(COC)C2)n1	8.9µM*
CC(=O)Nc1ccc(OCC(=O)N2CCN(c3ccc(Cl)cc3)CC2)nc1	23%
CC(C)NC(=O)[C@@H]1C[C@H](N)CN1C(=O)c1ccc(-n2cnnn2)cc1	-1%
Cc1nc(-c2cccs2)cc([C@H]2CN3CC[C@H]2C[C@@H]3CNC(=O)CSCC(=O)O)n1	-4%
Cc1cccc(CC(=O)N2CCCN(c3cc(-c4ccc(Br)cc4)[nH]n3)CC2)c1	i
CCc1ccc(-c2cn3c(n2)sc2cc(C(=O)NC4CCCCCC4)ccc23)cc1	8%
CN(CC(=O)N1CCN(Cc2ccccc2)CC(O)C1)C1CCCC1 (centres undefined)	8.9µM*
Cc1ccccc1NS(=O)(=O)c1ccc2c(c1)NC(=O)CCS2	-8%
CNC(=O)[C@@H]1CN(C(=O)c2cc(C)n(CCOC)c2C)C[C@H]1c1n[nH]c(C)n1	-15%
O=C(NCCSc1c[nH]c2ccccc12)c1ccc(Cl)cc1	-2%
O=C(CCC1CCCN(S(=O)(=O)c2ccccc2F)C1)NCCCN1CCOCC1 (centres undefined)	-8%
Cc1ccc(NC(=O)C2CCCN(S(=O)(=O)c3cccc4nsnc34)C2)c(C)c1 (centres undefined)	-7%
CCCN(CC1CCOC1)C(=O)c1ccccc1Br (centres undefined)	13%[5.79 µM]
C[C@]1(O)CCN(Cc2ccc(-c3ccccc3C#N)o2)C[C@@H]1O	-6%
COc1ccc2c(c1)C1(CCN(C(=O)NC3CCCCC3)C1)C(=O)N2C (centres undefined)	i
